Screening results as filed in PubChem BioAssay.
TDP1 block: TDP1 (human) enzyme inhibition; Q9NUW8; recombinant TDP1, AlphaScreen DNA substrate cleavage; Potency, µM (top dose mostly 130 µM), for the others: at the highest dose activity change, negative = inhibition, hits mostly inhibitors; 350,000 compounds, 0.28% hits; note: potency is the fitted concentration of half-maximal effect; % is set by controls: 0 for no effect and ±100 for the full control effect; nearly all actives have a fitted effect of over 40% in size
Target sequence (Q9NUW8 whole entry, looked up): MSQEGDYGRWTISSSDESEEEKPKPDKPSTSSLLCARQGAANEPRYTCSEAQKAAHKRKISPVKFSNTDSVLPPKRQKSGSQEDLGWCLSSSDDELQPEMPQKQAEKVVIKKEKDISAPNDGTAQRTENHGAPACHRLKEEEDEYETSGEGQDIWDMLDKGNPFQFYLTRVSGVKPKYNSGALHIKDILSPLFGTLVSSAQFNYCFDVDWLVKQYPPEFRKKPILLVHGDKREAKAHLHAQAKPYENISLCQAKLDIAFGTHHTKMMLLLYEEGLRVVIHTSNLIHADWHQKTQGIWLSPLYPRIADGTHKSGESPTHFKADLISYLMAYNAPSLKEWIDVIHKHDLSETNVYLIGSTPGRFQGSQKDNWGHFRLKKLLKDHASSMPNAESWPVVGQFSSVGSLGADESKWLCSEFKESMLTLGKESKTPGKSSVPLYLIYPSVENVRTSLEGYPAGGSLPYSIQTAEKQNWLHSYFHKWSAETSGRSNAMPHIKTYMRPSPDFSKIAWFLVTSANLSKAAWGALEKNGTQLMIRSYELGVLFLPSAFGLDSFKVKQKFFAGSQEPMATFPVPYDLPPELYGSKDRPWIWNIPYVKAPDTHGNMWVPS
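Enzyme-compound mixtures sat 15 min at room temperature, followed by a 5 min reaction with 15 nM final substrate and 10 min with AlphaScreen beads. Recombinant human Tdp1 was used at 1 nM final.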
IL1B secr inh: inhibitors of inflammasome signaling (IL-1 beta secretion); 360,000 compounds, 4.7% hits; activity change, % at 57.5 µM; THP-1 LPS/ATP IL-1B secretion, AlphaLISA, 16 h; hits give low values; in the data active = activity change below about -50%; inconclusive = mostly about -30% to -49%; note: % is set by controls: 0 for no effect and ±100 for the full control effect
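Secreted IL-1B measured by AlphaLISA bead assay after 16 h compound exposure of THP-1 cells; compounds (final up to 57.5 uM) added 1 h before LPS (250 ng/mL) and ATP (1.25 mM) stimulation; lower signal means less secretion.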
TDP1 cell CPT: DT40-hTDP1 cell growth loss with CPT; chicken DT40 Tdp1-/-;hTDP1 cells + 20 nM CPT, ATP luminescence, 48 h; Potency, µM (doses to about 46.2 µM), for the others: top-dose activity change, negative = growth inhibition, actives largely listed as inhibitors; 420,000 compounds, 12% hits; AID 686979; note: potency is the fitted concentration of half-maximal effect; % is set by controls: 0 for no effect and ±100 for the full control effect; nearly all actives have a fitted effect of over 55% in size
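Chicken DT40 Tdp1-/- cells stably complemented with human TDP1 were seeded at 400 cells/well in medium containing 20 nM camptothecin, exposed to pin-transferred compounds, and grown at 37 °C for at least 48 hr. Viability was read as ATP luminescence.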
HepG2 tox: HepG2 cytotoxicity, counter-screen for TGF-b inhibitors; HepG2 CAGA-GFP viability, ATP luminescence, 18 h; Potency, µM (highest dose often 46.1 µM), for inactives: top-dose activity change, negative = cytotoxicity, hits mostly cytotoxic; 410,000 compounds, 0.76% hits; note: potency is the fitted concentration of half-maximal effect
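CellTiter-Glo luminescence gave cytotoxicity after 18 hours at 37 degrees C. The cells were HepG2 CAGA-GFP in 1% FBS DMEM, stimulated with 500 pg/mL TGF-beta after compound addition. %Activity was normalised to no-cell wells (complete cell-killing) and DMSO (no toxicity), and curves were fitted and classified.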
DT40 TDP1 no CPT: qHTS for Inhibitors of human tyrosyl-DNA phosphodiesterase 1 (TDP1): qHTS in cells in absence of CPT. DT40 Tdp1-/- hTDP1 cells, no CPT, ATP luminescence, 48 h. Potency, µM (top dose mostly 46.2 µM), inactives show at the highest dose activity change, negative = growth inhibition, actives largely listed as inhibitors. 420,000 compounds, 15% hits. AID 686978, 2013; note: potency is the fitted concentration of half-maximal effect; % is set by controls: 0 for no effect and ±100 for the full control effect; nearly all actives have a fitted effect of over 55% in size
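Seeded 400 DT40-hTDP1 cells/well (vehicle DMSO, no 20 nM CPT); pinned compounds; ≥48 hr at 37 °C; CellTiter-Glo luminescence as viability measure.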
TGFb inhibitor: inhibitors of TGF-b signaling; AID 588855; 410,000 compounds, 1.2% hits; HepG2 CAGA-GFP TGF-b/SMAD3 reporter, GFP fluorescence, 18 h; TGF-beta stimulated, 500 pg/mL final; Potency, µM (series often up to 46.1 µM), inactives show at the top dose activity, negative = inhibition, actives largely listed as inhibitors; note: potency is the fitted concentration of half-maximal effect; % is set by controls: 0 for no effect and ±100 for the full control effect; nearly all actives have a fitted effect of over 65% in size
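Per well, imaged GFP fluorescence of HEPG2 CAGA-GFP cells gives the signal; cells get compound, then TGF-beta (500 pg/mL final), 18 h at 37 degrees C; %Activity versus -TGF-beta and +DMSO controls.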
The depositor's hits bear a star; ? = inconclusive; . = no result shown; ! = a repeat was not active; [ ] = another dose, or the depositor's remark. In the library only some 19% were active in any assay of this set; here they are far more common. Unless noted, calls come from the whole dose curve; as a rule, active = well fitted curve in the direction sought with a large enough effect; inconclusive = small, poorly fitted or top-dose-only effect, or another doubt; inactive = no such curve, though single readings can be large; an effect the other way counts as inactive or inconclusive.

SMILES	TDP1 block	IL1B secr inh	TDP1 cell CPT	HepG2 tox	DT40 TDP1 no CPT	TGFb inhibitor
Cc1c(C(=O)NCc2ccc(F)cc2)oc2ccc(S(=O)(=O)N3CCOCC3)cc12	6.4%	-22.0	?	-2.5%	14.6µM*	4.7%
Cc1ccccc1NC(=O)NC1CCCc2ccccc21 (configuration not stated)	2.5%	40.3	-29.4%	0.1%	11.2%	3.1%
COc1ccc(CC(NC(C)=O)C(=O)NC2CCN(c3c4c(nc5ncnn35)CCC4)CC2)cc1 (configuration not stated)	-11.7%	-8.6	-23.9%	-9.9%	0.0%	-9.0%
COc1ccc(OC)c(N(CC(=O)Nc2ccccc2)S(=O)(=O)c2ccccc2)c1	.	-6.9	?	3.5%	?	5.8%
COc1cc(/C=N/NC(=O)c2ccccc2)ccc1O	0.0%	0.1	-13.1%	-74.7%	8.9%	-14.7%
Cc1cccc(C(=O)O[C@@H]2[C@H](Cc3ccccc3)NS(=O)(=O)[C@H]3C[C@@H]4C=C[C@]23O4)c1	0.1%	-16.5	?	-9.1%	23.1µM*	?
Clc1ccc(CN2CCN(c3ncnc4sc5c(c34)CCCC5)CC2)cc1Cl	2.7%	.	20.6µM*	-15.2%	23.1µM*	-0.2%
Cc1cc(C(=O)OCc2nnc(-c3ccccc3)o2)c(C)n1-c1ccccc1	4.2%	-16.3	18.4µM*	-22.8%	20.6µM*	?
Cc1ccc(S(=O)(=O)Nc2cccc(C(=O)NCC(c3ccco3)N(C)C)c2)cc1F (configuration not stated)	-4.9%	-8.3	?	-10.4%	20.6µM*	-9.4%
COc1ccc2oc(C(=O)NCc3cc(OC)c(OC)cc3OC)c(C)c2c1	14.5%	-13.7	23.1µM*	-21.4%	16.4µM*	-15.9%
O=C1CC(c2ccc3c(c2)OCCO3)Oc2ccc([N+](=O)[O-])cc21 (configuration not stated)	.	-68.5*	?	-54.3%	16.4µM*	?
COC(=O)C1=CN(c2ccc(OC)cc2OC)C(N)=C(C#N)C1c1ccc(OC)cc1 (configuration not stated)	.	-6.0	?	.	20.6µM*	.
COC(=O)c1scc(S(C)(=O)=O)c1-n1cccc1	.	11.8	-21.4%	14.0%	-19.4%	7.1%
COc1ccc(C2=NOC(C(=O)NCc3cccnc3)C2)cc1 (configuration not stated)	.	30.1	-2.7%	5.9%	-15.3%	0.0%
CCOc1ccc(N(CC(=O)N/N=C(\C)c2cccc(NC(C)=O)c2)S(=O)(=O)c2ccccc2)cc1	.	-18.1	-22.9%	-14.0%	-17.8%	-2.3%
COC(=O)c1ccc(COC(=O)[C@@H]2CC(O)CN2S(=O)(=O)c2ccccc2[N+](=O)[O-])cc1 (some centres not stated)	-1.3%	-97.4*	-12.3%	-0.4%	-16.0%	6.5%
Cc1ccsc1CN1CCN(c2ccccn2)CC1	-4.2%	-6.3	?	2.0%	-29.0%	-11.4%
O=C(NCCN1CCC(n2c(=O)[nH]c3ccccc32)CC1)c1cccs1	.	-9.0	-5.6%	.	2.8%	.
CCCOc1c(Br)cc(C(N)=O)cc1OCC	6.0%	17.7	23.1µM*	3.3%	?	-10.8%
OC[C@@H]1CN(Cc2ccc(-c3ccccc3)cc2)C[C@H](n2cnc3c(NCc4ccc(F)cc4)ncnc32)O1	.	-7.3	4.11µM*	-16.4%	3.66µM*	?
CCCCCOc1ccc(CSCCNC(=S)Nc2ccccc2)cc1	-3.2%	16.2	-14.2%	-8.9%	-27.7%	-11.4%
COc1ccccc1CN1CCCC(CNC(=O)c2cccc3ccccc23)C1 (configuration not stated)	.	-20.7	-20.1%	-7.6%	?	15.5%
CCc1nc2ccc(C(=O)Nc3cccc(OC)c3)cn2c1N(CC)Cc1cccc(Br)c1	.	-56.6*	18.4µM*	-32.4%	?	?
CC1=C(C(=O)N(C(C)C)C(C)C)CC(CC(=O)NCCCN(C)C)C(=O)N1Cc1ccc(C(C)(C)C)cc1 (configuration not stated)	.	-20.2	?	-28.4%	?	?
CC(C)(C)n1nc2c(c1NC(=O)COc1ccc(Cl)cc1)CS(=O)(=O)C2	2.5%	-15.3	4.5%	3.1%	3.1%	-3.7%
SMILES	TDP1 block	IL1B secr inh	TDP1 cell CPT	HepG2 tox	DT40 TDP1 no CPT	TGFb inhibitor
CCCCN1C(=O)C(CC(=O)NC(c2ccccc2)c2ccccc2)CC(C(=O)N(CC)CC)=C1C (configuration not stated)	.	?	18.4µM*	-0.8%	20.6µM*	5.2%
CCOC(=O)N=Nc1c(O)n(Cc2ccccc2)c2ccccc12	5.4%	-1.9	?	-0.6%	?	5.7%
COc1cc(CN(C2CC2)S(=O)(=O)c2ccccc2Br)cc(OC)c1	-4.0%[56.1 µM]	3.9	?	-25.9%	13µM*	?
COc1ccc(-c2csc(NC3OC(=O)c4c3ccc(OC)c4OC)n2)cc1OC (configuration not stated)	2.7%	.	9.2µM*	-48.3%	14.6µM*	?
Cc1ccc(C(=O)NC2(C(F)(F)F)N=C(c3ccccc3)N(Cc3ccccc3)C2=O)cc1 (configuration not stated)	7.1%	.	?	-7.9%	25.9µM*	-2.0%
CN(c1ccccc1)S(=O)(=O)c1cccc(NC(=O)CSc2nnc(N)s2)c1	5.5%	-3.0	8.2µM*	-21.0%	8.2µM*	12.1%
O=C(CSc1ncnc2ccccc12)Nc1ccc2c(c1)OCO2	-1.0%	-64.6*	?	-9.1%	?	-0.7%
CCC(=O)N1CCc2cc(CNS(=O)(=O)c3ccc(C(C)C)cc3)ccc21	3.8%	.	?	-5.6%	?	?
COc1ccccc1CCC(=O)Nc1nccs1	.	-5.7	-16.9%	2.9%	?	12.0%
CCNc1c([N+](=O)[O-])c(=O)n(CC)c2ccccc12	.	-8.6	-2.0%	-2.0%	-12.8%	-12.8%
Cc1cc(C)cc(Nc2ccc([N+](=O)[O-])nc2[N+](=O)[O-])c1	5.9%	18.3	-1.7%	-0.3%	-9.1%	-8.9%
CC/C(=C\C(=O)c1ccncc1)Nc1ccc(O)cc1	4.0%	?	?	-14.3%	20.6µM*	?
